D1 mod – allosterically modulates the human D1 dopamine receptor. HEK293 D1, CRE-luciferase, dopamine EC30 potentiation; actives deviate in either direction. B-score at 10 µM. 58,000 tested, 5.9% active. AID 641;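 active = luminescence count or its row- and column-corrected plate score outside the 99.7% band of the plate's sample wells, on either side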
PLAP act – human PLAP activation. P05187. purified PLAP enzyme, luminescent substrate read-out; active compounds read high. activation fold at 20 µM. 96,000 tested, 1.2% active; in the data active = activation fold above about 2
TNAP act DEA – human TNAP activation, intermediate phosphate acceptor; P05186; purified TNAP, CDP-star luminescence, 100 mM DEA, 30 min; active compounds read high; scale: 0 levamisole-inhibited, 1 vehicle-only enzyme; activation factor at 20 µM; 64,000 tested, under 10 active; AID 813;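 active = activation factor of at least 2 at 20 µM, relative to controls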
hDAT+cocaine – modulates human dopamine transporter uptake under cocaine. AID 449768. B-score at 10 µM. 110,000 tested, 1.3% active. LLC-PK1 hDAT cells, [14C]-dopamine uptake with cocaine IC80; actives deviate in either direction. Q01959;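 active = Z score or B-score, a plate-position-corrected score, falls beyond the plate's 99.7% confidence bounds, in either direction; inactive = both scores lie inside the 99.7% bounds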;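 note: scored against the spread of the other compound wells on the same plate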
Target sequence (Q01959 whole entry, looked up): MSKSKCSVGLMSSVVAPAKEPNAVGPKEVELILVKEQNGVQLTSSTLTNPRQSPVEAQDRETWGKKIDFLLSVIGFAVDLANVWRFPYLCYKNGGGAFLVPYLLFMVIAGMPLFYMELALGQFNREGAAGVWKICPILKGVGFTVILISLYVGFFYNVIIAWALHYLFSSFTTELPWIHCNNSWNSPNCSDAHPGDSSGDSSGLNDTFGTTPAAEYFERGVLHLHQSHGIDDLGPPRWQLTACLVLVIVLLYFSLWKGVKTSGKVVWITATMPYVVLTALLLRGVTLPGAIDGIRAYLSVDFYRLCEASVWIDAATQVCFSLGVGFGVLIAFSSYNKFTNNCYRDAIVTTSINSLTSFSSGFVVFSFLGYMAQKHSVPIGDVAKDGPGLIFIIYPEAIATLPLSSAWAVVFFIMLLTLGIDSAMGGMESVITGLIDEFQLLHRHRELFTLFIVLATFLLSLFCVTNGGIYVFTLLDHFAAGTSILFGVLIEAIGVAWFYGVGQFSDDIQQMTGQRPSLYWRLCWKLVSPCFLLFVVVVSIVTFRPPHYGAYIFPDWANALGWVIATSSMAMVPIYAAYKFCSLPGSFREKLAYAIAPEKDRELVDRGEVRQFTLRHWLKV
HePTP inhibitor – human HePTP phosphatase inhibition. 110,000 tested, 0.64% active. recombinant HePTP phosphatase activity, OD absorbance. inhibition, % at 20 µM. AID 521; in the data active = inhibition above about 50%;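 note: plate controls were vehicle for no effect and reference inhibitor for full effect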
Calb biofilm kill – kills Candida albicans biofilms. inhibition, % at 6 µM. C. albicans biofilm + clotrimazole, Alamar Blue. 85,000 tested, 0.14% active. AID 834;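 active = inhibition above 20%; inactive = inhibition below 20%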;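 note: preformed 24 hr biofilms exposed to compound for 48 hr; 0% = biofilm without compound and 100% = blank killed by clotrimazole plus chlorhexidine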
D1 mod confirm – confirmation of human D1 dopamine receptor allosteric modulators | shares compounds with D1 mod | HEK293 D1 CRE-luciferase, dopamine EC30 potentiation; active compounds read high | luminescence at 10 µM | 2,200 tested, 88% active;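 active = luminescence in either of two replicates above the same-plate mean plus 3 SD of the low-dose dopamine control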
D1 ag no DA – activates D1 CRE-luciferase signal without dopamine present; shares compounds with D1 mod; HEK293 D1 CRE-luciferase, luminescence, no dopamine; active compounds read high; luminescence at 10 µM; 1,900 tested, 0.8% active; AID 646; in the data active = luminescence above about 3900
Isoprot counter – alters isoproterenol CRE-luciferase response in HEK293 cells. shares compounds with D1 mod. HEK293 D1 CRE-luciferase, isoproterenol EC30 counter-screen; active compounds read high. luminescence at 10 µM. 2,200 tested, 63% active. AID 647;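 active = luminescence in either replicate above plate mean of wells with a partly effective reference agonist dose plus 3 SD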;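 note: isoproterenol raises cAMP through native beta-adrenoceptor Gs so signal bypasses D1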
* = called active by the depositor. The sample as a whole holds a higher share of hits than the screen did.

Screening CCc1ccc(NC(=O)CSc2nnc(C)s2)cc1 returned HePTP inhibitor -12.
Screening Clc1ccccc1Cn1nnc2c(N3CCCC3)ncnc21 returned D1 mod 3.8*, PLAP act 1.5, TNAP act DEA 1, hDAT+cocaine 0.64, HePTP inhibitor 4, Calb biofilm kill 3, D1 mod confirm 13096*, D1 ag no DA 1612 and Isoprot counter 2972.
CCOC(=O)c1ccc(N2C(=O)c3ccc(C(=O)Nc4ccc(O)cc4C(=O)O)cc3C2=O)cc1 was read as HePTP inhibitor -3.
`O=C(/C=C\c1ccccc1)Nc1cccc(NC(=O)c2ccco2)c1` gave HePTP inhibitor -17.
Screening C(=NNc1cc(N2CCCCC2)nc(N2CCCCC2)n1)c1ccco1 returned HePTP inhibitor 3.
Screening O=S(=O)(c1cccc2c(S(=O)(=O)N3CCOCC3)cccc12)N1CCOCC1 returned HePTP inhibitor 8.
COc1ccc2c(Cl)c(C(N)=O)sc2c1 was read as D1 mod 7.3*, PLAP act 0.9, TNAP act DEA 0.9, hDAT+cocaine -0.62, HePTP inhibitor 13, Calb biofilm kill 3, D1 mod confirm 15304*, D1 ag no DA 1792 and Isoprot counter 3248*.
For COc1ccc(C2/C(=C(/O)c3ccccc3)C(=O)C(=O)N2c2cc(C(C)(C)C)on2)cc1OC (stereo not drawn) the results were HePTP inhibitor 5.
Screening CCn1c(SCC(=O)NCC(=O)Nc2ccc(F)cc2)nnc1-c1cccs1 returned D1 mod 3*, PLAP act 1, TNAP act DEA 0.9, hDAT+cocaine 0.86, HePTP inhibitor 4, Calb biofilm kill 6, D1 mod confirm 4428, D1 ag no DA 1640 and Isoprot counter 2700.
Screening CCOC(=O)c1[nH]c2ccc(Cl)cc2c1NC(=O)c1nonc1C returned PLAP act 0.9, hDAT+cocaine 0.042 and Calb biofilm kill 9.
Screening CN(C)c1ccc2c(c1)OC(N)=C(C#N)C2c1cccc(F)c1 (stereo not drawn) returned D1 mod 8.8*, PLAP act 0.9, TNAP act DEA 0.9, hDAT+cocaine -2.1, HePTP inhibitor 19, Calb biofilm kill 3, D1 mod confirm 14124* and Isoprot counter 4592*.
Screening CCCCc1cc2c(c(NC(C)=O)n1)c(=O)oc1ccccc12 returned D1 mod 15*, PLAP act 0.9, TNAP act DEA 0.8, hDAT+cocaine -0.44, HePTP inhibitor 6, Calb biofilm kill 4, D1 mod confirm 14552*, D1 ag no DA 1312 and Isoprot counter 3356*.
COc1ccccc1C(=O)NC(=S)Nc1cccc2c(C)cc(C)nc12 was read as HePTP inhibitor -13.
`CCOc1ccc(-n2cc(C(=O)N3CCCCCC3)c3cc(OC)c(OC)cc3c2=O)cc1` gave D1 mod -1.2, PLAP act 1.2, TNAP act DEA 1, hDAT+cocaine 2.9* and HePTP inhibitor -2.
Screening Clc1ccc(-c2ccc(/C=N\n3cnnc3)o2)c(Cl)c1 returned HePTP inhibitor -4.
O=C1OCc2ccc(NC(=O)C3CCCCC3)cc21 was read as D1 mod 7.5*, PLAP act 0.8, TNAP act DEA 0.8, hDAT+cocaine -0.55, HePTP inhibitor 8, Calb biofilm kill 2, D1 mod confirm 7424, D1 ag no DA 1748 and Isoprot counter 2488.
Screening c1ccc(N2CCN(c3nc(NCc4ccco4)c4ccccc4n3)CC2)cc1 returned PLAP act 1.1, TNAP act DEA 0.8, hDAT+cocaine -1.4 and HePTP inhibitor 5.
`Cc1ccc2c(c1)-c1cc(C)nn1C(c1ccc3c(c1)OCO3)N2` (stereo not drawn) gave D1 mod 5.3*, PLAP act 1.3, TNAP act DEA 0.7, HePTP inhibitor 2, Calb biofilm kill 8, D1 mod confirm 12540*, D1 ag no DA 1584 and Isoprot counter 3656*.
Screening Cc1nc(CSc2nnc3scc(-c4ccc(Cl)cc4)n23)cs1 returned D1 mod 13*, PLAP act 0.9, TNAP act DEA 1, hDAT+cocaine 0.18, HePTP inhibitor 1, Calb biofilm kill 5, D1 mod confirm 18280* and Isoprot counter 3640*.
For NC(=O)c1cnn2c(C(F)(F)F)cc(-c3ccc(F)cc3)nc12 the results were D1 mod 2.5*, PLAP act 0.9, TNAP act DEA 1, hDAT+cocaine -0.14, HePTP inhibitor 8, Calb biofilm kill 3, D1 mod confirm 10756*, D1 ag no DA 1664 and Isoprot counter 4224*.
COCCOC(=O)c1ccc(NC(=O)COc2cccc(C)c2)cc1 was read as HePTP inhibitor 6.
For COc1ccc(/C=C2/SC(=S)NC2=O)cc1OCc1ccc(Cl)cc1 the results were HePTP inhibitor 10.
Screening CCc1ccc(NC(=O)c2ccc(C3SCC(=O)N3CCc3ccccc3)cc2)cc1 (stereo not drawn) returned PLAP act 1.4.
For CCOc1ccc(N(CC(=O)OC)S(=O)(=O)c2ccc(OC)c(OC)c2)cc1 the results were D1 mod 3.6*, PLAP act 1.4, TNAP act DEA 1, hDAT+cocaine 1.3, HePTP inhibitor -15, Calb biofilm kill 5, D1 mod confirm 12916*, D1 ag no DA 1768 and Isoprot counter 3080*.
For CCC(C)Sc1nc2c([nH]c3ccccc32)c(=O)n1C (stereo not drawn) the results were D1 mod 5.5*, PLAP act 1.2, TNAP act DEA 0.9, hDAT+cocaine -0.53, HePTP inhibitor -8, Calb biofilm kill 6, D1 mod confirm 14100*, D1 ag no DA 1792 and Isoprot counter 2800.
CC1(C)OC(=O)C(=CNc2ccccc2)C(=O)O1 was read as D1 mod -0.44, PLAP act 1, TNAP act DEA 0.9, hDAT+cocaine 0.033, HePTP inhibitor 4 and Calb biofilm kill 8.
COC(=O)CSc1nnc(-c2ccco2)n1-c1ccc(C)cc1 was read as D1 mod 15*, PLAP act 1.2, TNAP act DEA 1, hDAT+cocaine 1.5, HePTP inhibitor 2, Calb biofilm kill 11, D1 mod confirm 17312*, D1 ag no DA 1612 and Isoprot counter 3744*.

From PubChem
